Compound activity as filed in PubChem BioAssay.
RXFP1 antagonist: RXFP1 (human) relaxin receptor antagonism; Q9HBX9; activity change, negative = inhibition, % at 57.5 µM; AID 1259400; 350,000 tested, 0.59% active; HEK293-RXFP1, relaxin-stimulated cAMP HTRF, 30 min; active compounds read low;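 active means activity change of -60% or lower, but not beyond a set lower limit; inconclusive means change between -60% and -40%, or beyond the set limit; inactive means change above -40%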; further: on the % scale 0 is the no-effect control and ±100 the full control effect
gsp ag: agonists of gsp mutant (McCune-Albright syndrome). 340,000 tested, 0.13% active. Potency, µM (highest dose often 76.9 µM), inactives show at the top dose activation (cAMP increase), usual class: activators. gsp mutant cells, cAMP HTRF, 30 min. AID 624287; active means well fitted activation curve with a large enough effect; inconclusive means small, poorly fitted or top-dose-only effect, or another doubt; inactive means no such curve, though single readings can be large or run the other way; cell line not stated here;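 further: phosphodiesterase inhibitor Ro 20-1724 added with compounds to block cAMP breakdown; potency means the concentration at half of the fitted maximal effect; nearly all actives have a fitted effect of over 60% in size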
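Cells in DMEM/10% FBS with G418 were pretreated with compounds in DMSO plus […] (300 uM stock) for 30 min at 37C. cAMP was measured by HTRF (cAMP-d2 plus anti-cAMP antibody-K) after 30 min at room temperature.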
RXFP1 agonist: activates the human relaxin receptor RXFP1; Potency, µM (highest dose often 57.5 µM), for the others: at the highest dose activation, most hits filed as activators; Q9HBX9; 370,000 tested, 0.3% active; HEK293T-RXFP1 cAMP TR-FRET, 30 min; response scale: percent of porcine relaxin response, buffer zero; active means well fitted activation curve with a large enough effect; inconclusive means small, poorly fitted or top-dose-only effect; further: potency means the concentration at half of the fitted maximal effect; on the % scale 0 is the no-effect control and ±100 the full control effect; nearly all actives have a fitted effect of over 60% in size
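HEK293T cells stably expressing RXFP1 were pretreated with the PDE4 inhibitor Ro 20174, exposed to compounds for 30 min at 37C, lysed, and cAMP was read by TR-FRET. Data normalized to buffer (basal) and 29 nM porcine relaxin (100%).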
gsp antag: gsp mutant antagonism; gsp-mutant cells, cAMP HTRF, 30 min; 340,000 tested, 0.4% active; Potency, µM (top dose mostly 76.9 µM), for the others: at the top dose activity change, negative = inhibition, actives largely listed as inhibitors; AID 624288; calls by dose curve; cell line not stated here;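 further: intracellular cAMP measured with PDE inhibitor Ro 20-1724 present during compound exposure; potency means the concentration at half of the fitted maximal effect; on the % scale 0 is the no-effect control and ±100 the full control effect; nearly all actives have a fitted effect of over 65% in size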
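Cells in G418 medium, seeded 16-24 h, 37C; buffer exchange to DPBS + 1 mM CaCl2, 0.5 mM MgCl2, 0.05% BSA; cpds in DMSO + […] (300 uM stock), 30 min 37C; HTRF cAMP detection.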
Akt phos inh: blocks phosphorylation of Akt. Neuro2A IGF-stimulated pAkt S473 HTRF, 20 min; active compounds read low. activity change, % for hits at 50 µM. 360,000 tested, 0.32% active; in the data active means activity change below about -80%; inconclusive means mostly about -51% to -80%; further: on the % scale 0 is the no-effect control and ±100 the full control effect
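Single-point screen (50 µM final compound) in Neuro2A cells stimulated 20 min with 6 nM IGF at 37 deg C. After lysis, Ser473-phosphorylated Akt read by HTRF (ex 330 nm, em 615/665 nm) as the 665/615 ratio.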
ClpP mod: qHTS Assay for Activators of ClpP | 340,000 tested, 1.9% active | purified B. subtilis ClpP, FRET peptide cleavage, 20 min | Potency, µM (top dose mostly 57.5 µM), for inactives: at the highest dose activity change, negative = active | ATP-dependent Clp protease proteolytic subunit (Bacillus subtilis (strain 168)), P80244; active means well fitted falling curve with a large enough effect; inconclusive means small, poorly fitted or top-dose-only effect; inactive means no such curve, though single readings can be large or run the other way; further: potency means the concentration at half of the fitted maximal effect; the source files actives as falling curves though it sought activators and does not explain the sign; nearly all actives have a fitted effect of over 65% in size
Target sequence (P80244 whole entry, looked up): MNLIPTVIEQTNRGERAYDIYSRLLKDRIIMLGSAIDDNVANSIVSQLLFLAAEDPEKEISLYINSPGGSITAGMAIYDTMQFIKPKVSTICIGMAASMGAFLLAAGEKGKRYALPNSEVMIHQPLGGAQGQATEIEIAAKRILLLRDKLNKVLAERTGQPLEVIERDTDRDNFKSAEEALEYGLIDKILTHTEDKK
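Purified B. subtilis ClpP, 10 microg/mL final in Tris/HCl pH8 with KCl, BSA, glycerol and Tween-20, cleaved an Abz/nitrotyrosine-quenched decapeptide. Fluorescence (ex 320, em 430) was read at 0 and 20 min at room temperature. Delta was normalized to 5.8 microM ADEP and DMSO/no-enzyme controls.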
* marks the source's active call; other numbers are inactive results; ! = a repeat was not active; [ ] = dose if it differs, or a comment. Shown are actives, neighbours in structure and some others; about 2.7% of the full set was active somewhere.

Screening CN1C(=S)SC(N(O)C(=O)Nc2cccc3ccccc23)C1(C)C (configuration not stated) returned RXFP1 antagonist -1, gsp ag -11%, RXFP1 agonist 0%, gsp antag 7%, Akt phos inh inactive and ClpP mod 32µM*.
Screening Nc1ccn([C@@H]2O[C@H](C(=O)N3CCSC3)[C@@H](O)[C@H]2O)c(=O)n1 returned Akt phos inh inactive and ClpP mod 0%.
`COc1ccc(CNC(=O)c2ccc(NC(=O)C3CCCO3)cc2)cc1` (configuration not stated) gave RXFP1 antagonist 10, gsp ag 17%, RXFP1 agonist -1%, gsp antag 13%, Akt phos inh -105%* and ClpP mod 2%.
CC(=O)c1ccc2c(c1)Nc1ccccc1S2 was read as RXFP1 antagonist -8, gsp ag -1%, RXFP1 agonist 0%, gsp antag -10%, Akt phos inh inactive and ClpP mod 32µM*.
`CC(C(=O)O)c1ccc2c(c1)CC(=O)c1ccccc1S2` (configuration not stated) gave RXFP1 antagonist -11.
For NC(=O)CCC(C(=O)O)N1C(=O)C2C3CCC(C3)C2C1=O (configuration not stated) the results were RXFP1 antagonist 6, gsp ag 15%, Akt phos inh inactive and ClpP mod -1%.
For COc1ccc(-c2ccnc3nc(-n4cccc4)nn23)cc1 the results were RXFP1 antagonist -26, gsp ag 2%, RXFP1 agonist 3%, gsp antag 9%, Akt phos inh inactive and ClpP mod 28µM*.
Screening CCOC(=O)c1cccc(NC(=O)C2CCN(S(=O)(=O)c3cn(C)cn3)CC2)c1 returned RXFP1 antagonist 8, RXFP1 agonist -2% and ClpP mod -1%.
For Oc1nc(Nc2ccc(F)cc2)sc1/C=C1\C=Nc2ccccc21 the results were RXFP1 antagonist -104*, gsp ag 12%[15.4 µM], RXFP1 agonist 2%, gsp antag -26% and Akt phos inh inactive.
For CCC(=O)c1ccc(N2CCN(C(=O)c3ccccc3F)CC2)c(F)c1 the results were RXFP1 antagonist -24, gsp ag 17%[15.4 µM], RXFP1 agonist -2%, gsp antag -25% and Akt phos inh inactive.
For CC(C)(C)c1ccc(-c2nc(C#N)c(NCc3cccnc3)o2)cc1 the results were RXFP1 antagonist -13, gsp ag -4%, RXFP1 agonist 1%, gsp antag -5%, Akt phos inh inactive and ClpP mod 32µM*.
`COCCN(C(=O)c1ccc(-c2ccc(Cl)cc2)o1)c1c(N)n(Cc2ccccc2)c(=O)[nH]c1=O` gave RXFP1 antagonist 0, gsp ag -1%[15.4 µM], RXFP1 agonist 1%, gsp antag -9%, Akt phos inh inactive and ClpP mod -13%.
O=C(CN1C(=O)/C(=C\c2ccc(F)cc2)Oc2ccccc21)N1CCN(c2ccccn2)CC1 was read as RXFP1 antagonist 0, gsp ag inconclusive, RXFP1 agonist 2%, gsp antag -2%, Akt phos inh inactive and ClpP mod 22µM*.
Screening Cc1ccccc1N=C1Nc2ccccc2N[C@]12C[C@H]1CCCC(=O)N3CC[C@@H](C2)[C@@H]13 returned ClpP mod 0%.
`C=CCn1c(SCC(=O)c2[nH]c(C)c(C(C)=O)c2C)nnc1-c1ccncc1` gave RXFP1 antagonist -9, gsp ag -9%, RXFP1 agonist 1%, gsp antag -1%, Akt phos inh inactive and ClpP mod 32µM*.
Screening O=C(Nc1cccc(-c2cn3cccnc3n2)c1)c1ccco1 returned RXFP1 antagonist 3, gsp ag 8%, RXFP1 agonist 3%, gsp antag -4%, Akt phos inh inactive and ClpP mod -4%.
`C=COC(=O)CSc1nc(-c2cccs2)ccc1C#N` gave RXFP1 antagonist -3, gsp ag 48%, RXFP1 agonist 12%, gsp antag 7%, Akt phos inh inactive and ClpP mod 28µM*.
O=C(COC(=O)[C@@H]1CC(O)CN1S(=O)(=O)c1ccccc1[N+](=O)[O-])c1ccccc1 (some centres not stated) was read as RXFP1 antagonist -8, gsp ag -56%, RXFP1 agonist 1%, gsp antag -1% and Akt phos inh inactive.
Screening Cc1cccc(/C=N/NC(=O)Cc2cccs2)c1 returned RXFP1 antagonist -26, gsp ag -17%, RXFP1 agonist 2%, gsp antag 14% and Akt phos inh inactive.
`CCOC(=O)CC(=O)c1sc2c(c1N)c(=O)[nH]c(=O)n2-c1ccc(OC)cc1` gave RXFP1 antagonist -8, gsp ag inconclusive, RXFP1 agonist 1%, gsp antag -4%, Akt phos inh inactive and ClpP mod -1%.
For COc1cccc(CNC(=O)c2ccc3c(c2)nc2n3CCOC2)c1OC the results were RXFP1 antagonist -1, RXFP1 agonist 6% and ClpP mod -1%.
COc1ccc(CN(C)C(=O)[C@H]2O[C@@H](n3ccc(N)nc3=O)[C@H](O)[C@@H]2O)cc1OC was read as Akt phos inh inactive and ClpP mod 1%.
Screening CCc1nn(CC(=O)Nc2c(C)cccc2C)c(=O)c2cc3sccc3n12 returned RXFP1 antagonist -4, RXFP1 agonist 10% and ClpP mod -10%.
For O=c1c2ccccc2[nH]c(=S)n1CCN1CCc2ccccc2C1 the results were RXFP1 antagonist -75*, gsp ag 16%[15.4 µM], RXFP1 agonist 0%, gsp antag -11% and Akt phos inh inactive.
`CCOC(=O)C1CCCN(C(=O)c2ccc3c(c2)N(Cc2ccccc2)C(=O)c2ccccc2S3(=O)=O)C1` (configuration not stated) gave RXFP1 antagonist -14, RXFP1 agonist 3% and ClpP mod 3%.
Cc1cccc(C2N=C(N)Nc3nc4ccccc4n32)c1 (configuration not stated) was read as RXFP1 antagonist 1, gsp ag -12%[15.4 µM], RXFP1 agonist 1%, gsp antag 0%, Akt phos inh inactive and ClpP mod 25µM*!.
O=C(NCc1cccc(Cl)c1)c1cnc(N2CCCCC2)c2ccccc12 was read as RXFP1 antagonist inconclusive, RXFP1 agonist 15% and ClpP mod 32µM*.
`CCCC(=O)Nc1cccc(-c2nc3ccccc3o2)c1` gave RXFP1 antagonist 2, gsp ag 1%, RXFP1 agonist 2%, gsp antag 1%, Akt phos inh inactive and ClpP mod 0%.
For O=C1c2cccc(O)c2C(=O)c2c(O)cccc21 the results were RXFP1 antagonist -6 and RXFP1 agonist 7%.
For Cc1c(CC(C)C)nc(N)c(C#N)c1-c1ccccc1 the results were RXFP1 antagonist 4, gsp ag -59%, RXFP1 agonist 0%, gsp antag 10%, Akt phos inh inactive and ClpP mod inconclusive.
